Reference: the supplement of paper PMC6897291
Where a name gives a salt, the structure may show the parent alone.

Key:
U-2932 [1] = test: growth inhibition by drug alone (1 - RLU/untreated control) (fraction); higher = stronger inhibition; details: 177Lu-lilotomab satetraxetan 0 ug/ml
Summary of the method: (§1)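 Compound doses on the pre-printed Selleck Cambridge Cancer Compound library plates were 10/100 nM for RIVA cells and 10/1,000 nM for U-2932 cells, seeded at 3,000 cells/well. Before seeding, cells were washed after 18 h with or without a radiolabelled anti-CD37 antibody conjugate (~600 MBq/mg; 0.5 µg/ml RIVA, 1 µg/ml U-2932). Growth inhibition was derived from RealTime-Glo luminescence relative to untreated no-drug control wells. Readings were taken daily starting on day 3, each after 1 h at 37°C, and each well's RLU was divided by the mean of 48 such wells per plate and subtracted from 1.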

U-2932 [2] = test: growth inhibition by drug plus 177Lu-lilotomab satetraxetan (1 - RLU/untreated control) (fraction); higher = stronger inhibition; details: 177Lu-lilotomab satetraxetan 1 ug/ml
Summary of the method: as §1

RIVA [3] = test: as above; details: 177Lu-lilotomab satetraxetan 0.5 ug/ml
Summary of the method: as §1

RIVA [4] = test: growth inhibition by drug alone (1 - RLU/untreated control) (fraction); higher = stronger inhibition; details: 177Lu-lilotomab satetraxetan 0 ug/ml
Summary of the method: as §1

Row | SMILES | growth inhibition by drug alone (U-2932 [1]; 10 nM, time (day): 3) | growth inhibition by drug alone (U-2932 [1]; 10 nM, time (day): 4) | growth inhibition by drug alone (U-2932 [1]; 10 nM, time (day): 5) | growth inhibition by drug alone (U-2932 [1]; 10 nM, time (day): 6) | growth inhibition by drug alone (U-2932 [1]; 1000 nM, time (day): 3) | growth inhibition by drug alone (U-2932 [1]; 1000 nM, time (day): 4) | growth inhibition by drug alone (U-2932 [1]; 1000 nM, time (day): 5) | growth inhibition by drug alone (U-2932 [1]; 1000 nM, time (day): 6) | growth inhibition by drug plus 177Lu-lilotomab satetraxetan (U-2932 [2]; 10 nM, time (day): 3) | growth inhibition by drug plus 177Lu-lilotomab satetraxetan (U-2932 [2]; 10 nM, time (day): 4) | growth inhibition by drug plus 177Lu-lilotomab satetraxetan (U-2932 [2]; 10 nM, time (day): 5) | growth inhibition by drug plus 177Lu-lilotomab satetraxetan (U-2932 [2]; 10 nM, time (day): 6) | growth inhibition by drug plus 177Lu-lilotomab satetraxetan (U-2932 [2]; 1000 nM, time (day): 3) | growth inhibition by drug plus 177Lu-lilotomab satetraxetan (U-2932 [2]; 1000 nM, time (day): 4) | growth inhibition by drug plus 177Lu-lilotomab satetraxetan (U-2932 [2]; 1000 nM, time (day): 5) | growth inhibition by drug plus 177Lu-lilotomab satetraxetan (U-2932 [2]; 1000 nM, time (day): 6) | growth inhibition by drug plus 177Lu-lilotomab satetraxetan (RIVA [3]; 10 nM, time (day): 3) | growth inhibition by drug plus 177Lu-lilotomab satetraxetan (RIVA [3]; 10 nM, time (day): 4) | growth inhibition by drug plus 177Lu-lilotomab satetraxetan (RIVA [3]; 10 nM, time (day): 5) | growth inhibition by drug plus 177Lu-lilotomab satetraxetan (RIVA [3]; 10 nM, time (day): 6) | growth inhibition by drug plus 177Lu-lilotomab satetraxetan (RIVA [3]; 100 nM, time (day): 3) | growth inhibition by drug plus 177Lu-lilotomab satetraxetan (RIVA [3]; 100 nM, time (day): 4) | growth inhibition by drug plus 177Lu-lilotomab satetraxetan (RIVA [3]; 100 nM, time (day): 5) | growth inhibition by drug plus 177Lu-lilotomab satetraxetan (RIVA [3]; 100 nM, time (day): 6) | growth inhibition by drug alone (RIVA [4]; 10 nM, time (day): 3) | growth inhibition by drug alone (RIVA [4]; 10 nM, time (day): 4) | growth inhibition by drug alone (RIVA [4]; 10 nM, time (day): 5) | growth inhibition by drug alone (RIVA [4]; 10 nM, time (day): 6) | growth inhibition by drug alone (RIVA [4]; 100 nM, time (day): 3) | growth inhibition by drug alone (RIVA [4]; 100 nM, time (day): 4) | growth inhibition by drug alone (RIVA [4]; 100 nM, time (day): 5) | growth inhibition by drug alone (RIVA [4]; 100 nM, time (day): 6)
1 | O=C1CN2Cc3c(ccc(Cl)c3Cl)N=C2N1 [Anagrelide hydrochloride] | 0.1 | 0.0554 | -0.0277 | -0.0568 | 0.0693 | 0.0958 | 0.0817 | 0.0377 | 0.101 | 0.119 | 0.141 | 0.272 | 0.0494 | 0.088 | 0.102 | 0.224 | 0.579 | 0.615 | 0.628 | 0.641 | 0.541 | 0.572 | 0.579 | 0.558 |  |  |  |  |  |  |  | 
2 | O=c1cc(N2CCOCC2)oc2c(-c3cccc4c3sc3ccccc34)cccc12 | 0.114 | 0.0778 | -0.0783 | -0.126 | 0.206 | 0.176 | 0.0314 | -0.00386 | 0.0719 | 0.131 | 0.166 | 0.2 | 0.312 | 0.318 | 0.34 | 0.421 | 0.597 | 0.621 | 0.62 | 0.635 | 0.447 | 0.499 | 0.523 | 0.529 | 0.21 | 0.183 | 0.173 | -0.0317 | -0.363 | -0.241 | -0.261 | -0.43
3 | OC[C@H]1O[C@@H](n2cnc3c2N=CNC[C@H]3O)C[C@@H]1O [Pentostatin] | 0.1 | 0.0372 | -0.116 | -0.114 | -0.0219 | -0.074 | -0.147 | -0.0984 | -0.00817 | 0.056 | 0.0512 | 0.0351 | 0.0728 | 0.0721 | 0.118 | 0.207 | 0.472 | 0.557 | 0.557 | 0.555 | 0.399 | 0.488 | 0.5 | 0.513 |  |  |  |  |  |  |  | 
4 | Cc1ccc(NC(=O)c2cccc(C(C)(C)C#N)c2)cc1Nc1ccc2ncn(C)c(=O)c2c1 | 0.0487 | 0.00122 | -0.0179 | -0.0294 | 0.157 | 0.159 | 0.087 | 0.137 | 0.00759 | 0.0624 | 0.11 | 0.17 | 0.173 | 0.189 | 0.164 | 0.263 | 0.556 | 0.622 | 0.643 | 0.651 | 0.432 | 0.547 | 0.564 | 0.563 | -0.0415 | -0.0437 | -0.0355 | -0.0473 | -0.346 | -0.245 | -0.279 | -0.339
